GRK2 inh: human GRK2 inhibition via aptamer displacement | P25098 | bead flow cytometry, FAM-aptamer displacement from GRK2 | inhibition of aptamer binding, % at 10 µM | hit rate 0.59% among 330,000;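 active = inhibition of aptamer binding above 40%, roughly 3 SD of noise, on plates passing a quality check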;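 also: median bead fluorescence of bound FAM aptamer so fluorescent compounds give negative values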
MEKK2mut PB1 HTS: signal of MEK5 binding to mutant human MEKK2 PB1 domain; bead flow cytometry, Alexa488-MEK5 binding to MEKK2 mutant; percent response, % at 10 µM; hit rate 0.35% among 290,000; AID 1530; in the data active = percent response above about 24%, passing the limit was not always enough
Beta2AR agonist: activates human beta-2 adrenergic receptor causing internalization; P07550; Am2.2-beta2AR cells, FAP receptor internalization, flow cytometry; AID 504454; hit rate 0.43% among 340,000; response, % (no concentration beside the values);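 active = response above a set limit, near 3 SD of response in nonfluorescent compounds, cut at about 42% in these data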
Target sequence (P07550 whole entry, looked up): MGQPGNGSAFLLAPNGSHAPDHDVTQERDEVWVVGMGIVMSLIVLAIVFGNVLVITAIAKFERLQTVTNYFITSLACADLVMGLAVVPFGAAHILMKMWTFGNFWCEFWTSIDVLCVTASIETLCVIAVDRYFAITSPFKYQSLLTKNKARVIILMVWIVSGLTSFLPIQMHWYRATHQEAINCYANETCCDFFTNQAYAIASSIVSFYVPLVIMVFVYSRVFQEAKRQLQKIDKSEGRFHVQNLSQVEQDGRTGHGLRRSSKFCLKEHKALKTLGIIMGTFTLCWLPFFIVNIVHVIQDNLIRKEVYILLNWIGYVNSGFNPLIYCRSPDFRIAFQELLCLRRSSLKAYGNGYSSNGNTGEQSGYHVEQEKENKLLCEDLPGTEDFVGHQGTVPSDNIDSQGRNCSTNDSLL
MEKK2wt PB1 HTS: raises or lowers MEK5 binding to wildtype human MEKK2 PB1 domain. Q9Y2U5. bead flow cytometry, Alexa488-MEK5 binding to MEKK2 WT; actives lie on both sides. binding response (% of control), % at 10 µM. hit rate 1.1% among 290,000. AID 1531; in the data active = binding response below about 67% or above about 130%
MEKK3 PB1 HTS: raises or lowers MEK5 binding to the human MEKK3 PB1 domain; Q99759; bead-based flow cytometry, Alexa488-MEK5 binding to MEKK3; actives lie on both sides; 0 = blocked by unlabeled MEK5, 100 = vehicle; binding response (% of control), % at 10 µM; hit rate 1.4% among 290,000;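 active = binding response more than 3 SD above or below the average of its plate-row segment, actives on both sides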;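 also: Alexa488 bead fluorescence after subtracting the streptavidin-only scavenger bead signal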
GRK2 inh confirm: confirmation of human GRK2 inhibitors displacing RNA aptamer | shares compounds with GRK2 inh | bead-bound GRK2, FAM-aptamer displacement, flow cytometry | aptamer displacement, % at 10 µM | hit rate 4% among 2,000;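 active = aptamer displacement above 40%, near three times the noise of non-fluorescent compounds, on plates passing quality checks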;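 also: negative values mostly reflect intrinsic compound fluorescence rather than true enhancement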
Aptamer quench: fluorescent aptamer quenching in GRK2 counter-screen dose response. shares compounds with GRK2 inh. Fluorescent RNA aptamer beads, flow cytometry; hits give high values. fluorescence change (kMESF span), kMESF (concentration not given with the values). 110 tested, under 10 active;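 active = compounds whose bead fluorescence drops by more than 37 kMESF across the dose range, marking them as dye quenchers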
Aptamer quench SP: aptamer fluorescence quenching in GRK2 counter-screen; shares compounds with GRK2 inh; Carboxyfluorescein RNA aptamer on beads, flow cytometry quenching; hits give low values; fluorescence response (% of DMSO), % at 10 µM; 2,000 tested, under 10 active;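 active = compounds that quench the bead-bound fluorescent RNA probe, cutting fluorescence to under half of the solvent control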;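 also: counterscreen run without GRK2 so only probe quenching by compound is measured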
GRK2 CP2: confirmation of human GRK2 inhibitors binding RNA aptamer site; shares compounds with GRK2 inh; bead-bound GRK2, FAM-aptamer displacement, flow cytometry; inhibition of aptamer binding, % at 10 µM; 360 tested, under 10 active; AID 504782;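 active = inhibition of aptamer binding above 40%, about triple the noise seen with nonglowing compounds, on plates passing quality control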;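 also: negative values mostly come from compounds that fluoresce themselves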
FAM quench SP: quenches fluorescent RNA aptamer, GRK2 hit artifact; shares compounds with GRK2 inh; carboxyfluorescein RNA aptamer beads, flow cytometry quenching; hits give low values; fluorescence response vs DMSO, % at 10 µM; 360 tested, under 10 active; AID 588494;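 active = response vs DMSO under 50%, meaning signal dropped by over half, treated as fluorescence quencher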;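 also: labelled aptamer on streptavidin beads without GRK2 as a quench counter-screen; 100% = bead fluorescence of DMSO wells and lower means quenching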
FAM quench PS1: quenches fluorescent RNA aptamer, GRK2 hit artifact; shares compounds with GRK2 inh; Bead-bound FAM RNA aptamer fluorescence quenching, flow cytometry; hits give low values; fluorescence ratio to DMSO, % at 11.1 µM; 35 tested, under 10 active; AID 588496;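 active = compounds that dim the fluorescent label, raw bead signal shifting by over 33 units between lowest and highest dose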
Numbers without * were called inactive. This is a sample that favours compounds with a hit; in the whole collection about 2.9% have one here.

How did CC/S(=N\S(=O)(=O)c1ccc(C)cc1)c1ccccc1 (configuration not stated) do in these assays?
GRK2 inh: 5.0; MEKK2mut PB1 HTS: 7.0; Beta2AR agonist: -2.0; MEKK2wt PB1 HTS: 104.0; MEKK3 PB1 HTS: 104.0

Results for Cc1ccc(C(=O)NC(C)C2CC3CCC2C3)c(C)c1 (configuration not stated) ?
GRK2 inh: 4.0; MEKK2mut PB1 HTS: 4.0; Beta2AR agonist: 1.1; MEKK2wt PB1 HTS: 104.0; MEKK3 PB1 HTS: 102.0

How did O=C1NN=C(c2ccc(Cl)cc2)CC1c1c[nH]c2ccccc12 (configuration not stated) do in these assays?
GRK2 inh: 2.0; MEKK2mut PB1 HTS: 1.0; Beta2AR agonist: 8.6; MEKK2wt PB1 HTS: 97.0; MEKK3 PB1 HTS: 102.0

Results for Cn1c(=O)oc2cc(S(=O)(=O)NCc3ccccn3)ccc21 ?
GRK2 inh: 52.0*; MEKK2mut PB1 HTS: 3.0; Beta2AR agonist: -7.2; MEKK2wt PB1 HTS: 99.0; MEKK3 PB1 HTS: 101.0; GRK2 inh confirm: 3.2; Aptamer quench SP: 99.6

Results for O=C(CN1CCN(c2ccccc2O)CC1)Nc1ccc2c(c1)CCC2 ?
GRK2 inh: 0.0; MEKK2mut PB1 HTS: 15.0; Beta2AR agonist: 27.7; MEKK2wt PB1 HTS: 114.0; MEKK3 PB1 HTS: 104.0

What do the screens show for `c1cn2c(NC3CCCCC3)c(-c3ccc(SC4CCCCC4)cc3)nc2cn1`?
GRK2 inh: 0.0; Beta2AR agonist: -0.3

What do the screens show for `CCOc1ccc(C(C)=O)cc1CN1C(=O)NC2(CCCCCC2)C1=O`?
GRK2 inh: 83.0*; MEKK2mut PB1 HTS: -6.0; Beta2AR agonist: -0.4; MEKK2wt PB1 HTS: 91.0; MEKK3 PB1 HTS: 100.0; GRK2 inh confirm: -34.0; Aptamer quench SP: 101.8

What do the screens show for `CC(C)c1ccc(NC(=O)C2CCCCN2S(=O)(=O)c2ccccc2)cc1` (configuration not stated)?
GRK2 inh: 0.0; Beta2AR agonist: 4.9

Results for CCc1c(O)nc(SCC(=O)NCc2ccco2)[nH]c1=O ?
GRK2 inh: 11.0; MEKK2mut PB1 HTS: -2.0; Beta2AR agonist: 0.3; MEKK2wt PB1 HTS: 103.0; MEKK3 PB1 HTS: 101.0; GRK2 CP2: 0.8; FAM quench SP: 107.0

How did O=C(Nc1nccs1)C(c1ccccc1)N1CCCCC1 (configuration not stated) do in these assays?
GRK2 inh: 61.0*; MEKK2mut PB1 HTS: -1.0; Beta2AR agonist: -7.7; MEKK2wt PB1 HTS: 98.0; MEKK3 PB1 HTS: 101.0; GRK2 inh confirm: -4.6; Aptamer quench SP: 98.4

Results for N#CCCN1CCN(Cn2c3ccccc3c3ccccc32)CC1 ?
GRK2 inh: 0.0; MEKK2mut PB1 HTS: -1.0; Beta2AR agonist: -5.8; MEKK2wt PB1 HTS: 99.0; MEKK3 PB1 HTS: 98.0

What do the screens show for `CC(NC(=O)COC(=O)Cc1ccc(-c2ccccc2)cc1)c1ccccc1` (configuration not stated)?
GRK2 inh: 0.0; MEKK2mut PB1 HTS: -4.0; Beta2AR agonist: 0.9; MEKK2wt PB1 HTS: 83.0; MEKK3 PB1 HTS: 87.0; GRK2 inh confirm: 1.1; Aptamer quench SP: 21.9*

Results for CC(=O)c1cccc(NC(=O)CSCc2ccc(Br)cc2)c1 ?
GRK2 inh: 1.0; MEKK2mut PB1 HTS: -7.0; Beta2AR agonist: 1.7; MEKK2wt PB1 HTS: 71.0; MEKK3 PB1 HTS: 83.0

Results for Cc1cc(C)nc(SCC(=O)Nc2ncc(Cc3cccc(Cl)c3)s2)n1 ?
GRK2 inh: 0.0; MEKK2mut PB1 HTS: -3.0; Beta2AR agonist: -18.1; MEKK2wt PB1 HTS: 95.0; MEKK3 PB1 HTS: 92.0

How did Cc1nnc(N/N=C/c2ccc(-c3ccc(Br)cc3)o2)n1N do in these assays?
GRK2 inh: 2.0; MEKK2mut PB1 HTS: 0.0; Beta2AR agonist: -8.7; MEKK2wt PB1 HTS: 98.0; MEKK3 PB1 HTS: 106.0

How did O=C(/C=C/c1ccco1)OCC(=O)N1CCCCC1 do in these assays?
GRK2 inh: 76.0*; Beta2AR agonist: 0.5; GRK2 inh confirm: 47.6*; Aptamer quench: -2.7; Aptamer quench SP: 92.8

What do the screens show for `Cc1ccc(NC(=O)CCS(=O)(=O)c2cccc3nonc23)cc1`?
GRK2 inh: 1.0; MEKK2mut PB1 HTS: -40.0; Beta2AR agonist: -10.6; MEKK2wt PB1 HTS: 96.0; MEKK3 PB1 HTS: 97.0

Results for Cc1cc[n+](CC(=O)c2ccc3c(c2)OCCO3)cc1 ?
GRK2 inh: 18.0; MEKK2mut PB1 HTS: 18.0; Beta2AR agonist: -2.5; MEKK2wt PB1 HTS: 111.0; MEKK3 PB1 HTS: 105.0

What do the screens show for `CCOC(=O)Cn1c(=O)n(Cc2ccco2)c(=O)c2ccc(C(=O)NC3CCCC3)cc21`?
GRK2 inh: 86.0*; MEKK2mut PB1 HTS: 11.0; Beta2AR agonist: -0.9; MEKK2wt PB1 HTS: 113.0; MEKK3 PB1 HTS: 109.0; GRK2 inh confirm: -2.2; Aptamer quench SP: 102.9

Results for CCN(C(=O)CN1C(=O)COc2ccc(S(=O)(=O)N3CCCCCC3)cc21)c1cccc(C)c1 ?
GRK2 inh: 0.0; MEKK2mut PB1 HTS: -1.0; Beta2AR agonist: -4.0; MEKK2wt PB1 HTS: 94.0; MEKK3 PB1 HTS: 99.0

How did Cc1cc(C)c(S(=O)(=O)N2CCN(S(=O)(=O)N3CCOCC3)CC2)c(C)c1 do in these assays?
GRK2 inh: 4.0; MEKK2mut PB1 HTS: 0.0; Beta2AR agonist: 1.8; MEKK2wt PB1 HTS: 98.0; MEKK3 PB1 HTS: 103.0

How did Cc1ccc(F)c(C2C3C=CCC(c4cccc(-c5ccc(N(C)C)cc5)c4)C3C(=O)N2Cc2ccccc2)c1 (configuration not stated) do in these assays?
GRK2 inh: 0.0; MEKK2mut PB1 HTS: 2.0; Beta2AR agonist: 9.5; MEKK2wt PB1 HTS: 100.0; MEKK3 PB1 HTS: 100.0; GRK2 inh confirm: 4.8; Aptamer quench SP: 96.0

How did COc1ccc(CC(=O)Nc2ccc(-c3nc4cc(C)ccc4o3)c(O)c2)cc1OC do in these assays?
GRK2 inh: 71.0*; Beta2AR agonist: 24.4; GRK2 inh confirm: -20.8; Aptamer quench SP: 108.6

What do the screens show for `COc1cccc(NC(=O)CN(C)C(=O)c2c(C)nn(CC(C)C)c2Cl)c1`?
GRK2 inh: 1.0; Beta2AR agonist: -1.5

Screening data from PubChem BioAssay.
